# The supplement of paper PMC8540655
# System: Aedes aegypti larvae
# Experiment: larval motility relative to same well at 0 h (fraction); higher = more motile (less active compound), active = 0.4 or less
# Conditions: 10 µM; 2 h
# Method: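 MMV Pandemic Response Box compounds were tested at 10 µM (1% v/v DMSO) on Aedes aegypti larvae (18-24 h after hatching, about 10 per well, 96-well plates). Motility was quantified with INVAPP (200-frame movies) at 0, 2 and 24 h. Each well's motility was divided by its own 0 h score, and the median of 3 independent screens is reported.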
row,SMILES,larval motility
1,Fc1ccc(-n2cc(Cn3c(-c4cccc(F)c4)nc4ccccc43)nn2)cc1,0.761 (inactive)
2,CC(N)C12CC3CC(CC(C3)C1)C2 (stereo not given),1.14 (inactive)
3,Cc1cc(CCOc2c(C)cc(-c3nnn(C)n3)cc2C)on1,0.857 (inactive)
4,CCCCc1ccc(-c2nc(C)c(C(=O)OC)s2)cc1,1.33 (inactive)
5,COc1cc(NS(=O)(=O)c2ccc(C)cc2)c2ncccc2c1,0.89 (inactive)
6,Oc1ccc2[nH]c(-c3ccccc3)nc2c1,0.633 (inactive)
7,Cc1onc(-c2ccccc2)c1-c1ccc(S(N)(=O)=O)cc1,0.513 (inactive)
8,CC(C)(C)c1ccc(C(=O)NC(=O)N2CCCc3ccccc32)cc1,0.973 (inactive)
9,N=c1n(CCN2CCCCC2)c2ccccc2n1CC(O)COc1ccc(Cl)cc1Cl (stereo not given),1.02 (inactive)
10,NC(=O)C(c1ccccc1)(c1ccccc1)[C@H]1CCCN(CCc2ccc3c(c2)CCO3)C1,0.612 (inactive)
11,N=C(N)NCCCCC(=O)Nc1cc(C(F)(F)F)cc(NC(=O)c2cc(C(=O)Nc3cc(C(F)(F)F)cc(NC(=O)CCCCNC(=N)N)c3O[C@@H]3CCNC3)ncn2)c1O[C@@H]1CCNC1,0.425 (inactive)
12,CC[C@@H](CO)NCCN[C@@H](CC)CO,0.527 (inactive)
13,O=C(NC(=O)N1CCCc2ccccc21)c1cccc(Cl)c1,0.838 (inactive)
14,C[C@H](NC(CC(=O)c1ccccc1C(F)(F)F)C(=O)O)c1ccccc1 (stereo not given in full),0.873 (inactive)
15,O=C(Nc1ccc(-c2ccccc2)cc1)C1=C(O)C(Cc2ccccc2)OC1=O (stereo not given),0.886 (inactive)
16,CCC[C@@H]1C[C@@H](C(=O)N[C@@H]([C@H]2O[C@H](SC)[C@H](O)[C@@H](O)[C@H]2O)[C@H](C)Cl)N(C)C1,0.804 (inactive)
17,C[C@H]1CC[C@@]2(O)C(C)(C)[C@@H]3CC[C@@]2(C)[C@H]1C3,0.756 (inactive)
18,O=C(Nc1nnc(-c2ccc(Cl)cc2)o1)c1ccc(F)cc1,1.18 (inactive)
19,O=C(c1cc(O)nc2ccccc12)N1CCN(c2ccccc2)CC1,0.848 (inactive)
20,O=C(Nc1ncc(Cc2cccc3ccccc23)s1)C1CCCCC1,1.07 (inactive)

# Same assay, conditions: 10 µM; 24 h
row,SMILES,larval motility
1,Fc1ccc(-n2cc(Cn3c(-c4cccc(F)c4)nc4ccccc43)nn2)cc1,0.415 (inactive)
2,CC(N)C12CC3CC(CC(C3)C1)C2 (stereo not given),0.773 (inactive)
3,Cc1cc(CCOc2c(C)cc(-c3nnn(C)n3)cc2C)on1,0.768 (inactive)
4,CCCCc1ccc(-c2nc(C)c(C(=O)OC)s2)cc1,0.97 (inactive)
5,COc1cc(NS(=O)(=O)c2ccc(C)cc2)c2ncccc2c1,0.666 (inactive)
6,Oc1ccc2[nH]c(-c3ccccc3)nc2c1,0.514 (inactive)
7,Cc1onc(-c2ccccc2)c1-c1ccc(S(N)(=O)=O)cc1,0.435 (inactive)
8,CC(C)(C)c1ccc(C(=O)NC(=O)N2CCCc3ccccc32)cc1,0.629 (inactive)
9,N=c1n(CCN2CCCCC2)c2ccccc2n1CC(O)COc1ccc(Cl)cc1Cl (stereo not given),0.502 (inactive)
10,NC(=O)C(c1ccccc1)(c1ccccc1)[C@H]1CCCN(CCc2ccc3c(c2)CCO3)C1,0.78 (inactive)
11,N=C(N)NCCCCC(=O)Nc1cc(C(F)(F)F)cc(NC(=O)c2cc(C(=O)Nc3cc(C(F)(F)F)cc(NC(=O)CCCCNC(=N)N)c3O[C@@H]3CCNC3)ncn2)c1O[C@@H]1CCNC1,0.764 (inactive)
12,CC[C@@H](CO)NCCN[C@@H](CC)CO,0.604 (inactive)
13,O=C(NC(=O)N1CCCc2ccccc21)c1cccc(Cl)c1,1.04 (inactive)
14,C[C@H](NC(CC(=O)c1ccccc1C(F)(F)F)C(=O)O)c1ccccc1 (stereo not given in full),0.674 (inactive)
15,O=C(Nc1ccc(-c2ccccc2)cc1)C1=C(O)C(Cc2ccccc2)OC1=O (stereo not given),0.946 (inactive)
16,CCC[C@@H]1C[C@@H](C(=O)N[C@@H]([C@H]2O[C@H](SC)[C@H](O)[C@@H](O)[C@H]2O)[C@H](C)Cl)N(C)C1,0.885 (inactive)
17,C[C@H]1CC[C@@]2(O)C(C)(C)[C@@H]3CC[C@@]2(C)[C@H]1C3,0.757 (inactive)
18,O=C(Nc1nnc(-c2ccc(Cl)cc2)o1)c1ccc(F)cc1,0.816 (inactive)
19,O=C(c1cc(O)nc2ccccc12)N1CCN(c2ccccc2)CC1,0.897 (inactive)
20,O=C(Nc1ncc(Cc2cccc3ccccc23)s1)C1CCCCC1,1.56 (inactive)
